# PubChem BioAssay (EPA / NIEHS)
# Inconclusive results are not listed. The source holds several records for some structures; these can differ, active in one and inactive in another. The source made the active and inactive calls. The calls were made as follows: active = hit-call score of the fitted dose curve at least 0.9, where 1 is the maximum; inconclusive = response in the unintended direction; inactive = score below 0.9.
# Experiments:
# [1] = ATG_XTT_Cytotoxicity: Cytotoxicity Assessment in the Attagene TRANS-FACTORIAL HepG2 Assay (AID 2283584);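 as to AC50: cells exposed to compound for 24 h before reading; active means loss of viability signal versus DMSO baseline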
# Summary of the method: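 Cells: human HepG2, transiently transfected with MRTU reporter constructs. Exposure 24 h. Readout: XTT, cell number. Baseline/neg ctrl DMSO; loss-of-signal scored.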
# [2] = TOX21_p53_BLA_p2_viability: Viability Assessment in the Tox21 HCT-116 p53 Agonism Beta-lactamase Assay, Phase 2 (AID 2283591);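 also: compound exposure lasted 16 h at 37 °C; actives lower the ATP signal meaning cytotoxicity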
# Summary of the method: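 HCT116 p53-bla cells, 4000/well, dosed after 5 h plating (217-fold dilution of DMSO stocks) and incubated 16 h at 37C. Viability taken as cellular ATP by CellTiter-Glo luminescence after 30 min RT; signal loss marks cytotoxicity.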
smiles,measurement,setting,value
C=CC(=O)NC(C)(C)CC(C)=O,outcome,[1],inactive
same,outcome,[2],inactive
CCOP(=S)(OCC)OP(=S)(OCC)OCC,outcome,[1],inactive
same,outcome,[2],inactive
CCOC(=O)C(SP(=S)(OC)OC)c1ccccc1 (stereo not drawn),outcome,[1],inactive
same,outcome,[2],inactive
CCCCCCCCCCCCCl,outcome,[1],inactive
same,outcome,[2],inactive
COP(=S)(OC)Oc1cc(Cl)c(I)cc1Cl,AC50,[1],157 µM (active)
same,outcome,[2],inactive
CCOP(=O)(OCC)OC(=CCl)c1ccc(Cl)cc1Cl,outcome,[1],inactive
same,outcome,[2],inactive
CC1(C)[C@H](C(=O)O[C@H](C#N)c2cccc(Oc3ccccc3)c2)[C@@H]1/C=C(\Cl)C(F)(F)F,outcome,[1],inactive
same,outcome,[2],inactive
C=CCN=C=S,outcome,[1],inactive
same,outcome,[2],inactive
CN(N=O)C(N)=O,outcome,[1],inactive
same,outcome,[2],inactive
Cc1cc(-c2cc(C)c(N)c(C)c2)cc(C)c1N,outcome,[1],inactive
same,outcome,[2],inactive
N#CCC#N,outcome,[1],inactive
same,outcome,[2],inactive
N#CCCC(Br)(C#N)CBr (stereo not drawn),outcome,[1],inactive
same,outcome,[2],inactive
O=c1oc2ccccc2c(O)c1C(CC(O)c1ccc(-c2ccc(Br)cc2)cc1)c1ccccc1 (stereo not drawn),outcome,[1],inactive
same,AC50,[2],6.09 µM (active)
same,outcome,[2],inactive
O=C=Nc1ccc(Cl)cc1,outcome,[2],inactive
O=C(Nc1ccc(Br)cc1)c1cc(Br)cc(Br)c1O,outcome,[1],inactive
same,AC50,[2],0.391 µM (active)
same,outcome,[2],inactive
CC(C)(C)c1cc([N+](=O)[O-])cc(C(C)(C)C)c1O,outcome,[1],inactive
same,AC50,[2],46.1 µM (active)
CCN(CCO)CCO,outcome,[1],inactive
same,outcome,[2],inactive
O=C(NC(=O)c1c(F)cccc1F)Nc1cc(Cl)c(F)c(Cl)c1F,outcome,[2],inactive
c1ccc(-c2cccc(-c3ccccc3)c2)cc1,outcome,[2],inactive
CCOP(=S)(OCC)SCSc1cc(Cl)ccc1Cl,outcome,[1],inactive
same,outcome,[2],inactive
O=[N+]([O-])c1cc([As](=O)(O)O)ccc1O,outcome,[2],inactive
Nc1ccc(Br)cc1,outcome,[2],inactive
CC(C)=CC1C(C(=O)OCc2cccc(Oc3ccccc3)c2)C1(C)C (stereo not drawn),outcome,[2],inactive
CC(C)(c1ccccc1)c1cc(-n2nc3ccccc3n2)c(O)c(C(C)(C)c2ccccc2)c1,outcome,[2],inactive
O=C(O)c1cc(I)cc(I)c1I,outcome,[1],inactive
same,outcome,[2],inactive
Cc1cccc(N=Nc2ccc(N(C)C)cc2)c1,outcome,[2],inactive
O=C(NC(=O)c1c(F)cccc1F)Nc1cc(Cl)c(OC(F)(F)C(F)C(F)(F)F)cc1Cl (stereo not drawn),outcome,[1],inactive
same,outcome,[2],inactive
